Source: PubChem BioAssay (NCI)
The panel holds about 79,000 compounds, 15% with a hit somewhere; the sample as a whole holds those more often. No stated cut-off is given here; in the data, active means growth inhibition above about 70%; inactive means the rest.

Experiments:
[1] = NCI Yeast Anticancer Drug Screen. Data for the rad52 strain (AID 147);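 further: 0% = growth of vehicle-treated control cultures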; settings: S. cerevisiae rad52 mutant growth inhibition, stronger effect = higher value
Procedure, shortened: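 Inhibition of yeast growth, referenced to vehicle controls, was the measured output for a strain with defective DNA damage repair.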

[2] = NCI Yeast Anticancer Drug Screen. Data for the wt1 strain (AID 149);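 further: 0% = growth of vehicle-treated wt1 cultures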; settings: S. cerevisiae wt1 strain (SPY 50644) growth inhibition, stronger effect = higher value
Procedure, shortened: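 Each compound is tested on wt1 yeast and the loss of growth versus vehicle gives the inhibition value.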

[3] = NCI Yeast Anticancer Drug Screen. Data for the rad50EPP+ strain (AID 151);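 further: 0% = growth of vehicle-treated control cultures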; settings: S. cerevisiae rad50 mutant strain, stronger effect = higher value
Procedure, shortened: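 Genetically defined yeast (rad50EPP+, DNA damage repair alteration) is grown with compound, and inhibition of growth is expressed relative to vehicle-treated controls.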

[4] = NCI Yeast Anticancer Drug Screen. Data for the mgt1 strain (AID 153); settings: S. cerevisiae mgt1 mutant growth inhibition, stronger effect = higher value
Procedure, shortened: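 In the mgt1 strain, test compounds were added and growth inhibition was determined relative to vehicle-treated controls.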

[5] = NCI Yeast Anticancer Drug Screen. Data for the rad50 strain (AID 155);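 further: 0% = growth of vehicle-only cultures of the same strain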; settings: S. cerevisiae rad50 strain growth inhibition, stronger effect = higher value
Procedure, shortened: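 Vehicle-treated cultures provide the reference for the growth inhibition reported for compound-exposed, repair-deficient yeast.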

[6] = NCI Yeast Anticancer Drug Screen. Data for the mec2-1 strain (AID 157); settings: S. cerevisiae mec2-1 strain, stronger effect = higher value
Procedure, shortened: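 Each compound was tested on mec2-1 yeast, a strain altered in DNA damage repair or cell cycle control. Growth inhibition is reported relative to vehicle.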

[7] = NCI Yeast Anticancer Drug Screen. Data for the sgs1 mgt1 strain (AID 161);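 further: 0% = growth of cultures given vehicle only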; settings: S. cerevisiae sgs1 mgt1 strain, stronger effect = higher value
Procedure, shortened: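 Inhibition of yeast growth, normalised to vehicle-treated controls, is reported for a strain bearing genetic alterations in DNA damage repair.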

[8] = NCI Yeast Anticancer Drug Screen. Data for the CLN2oe strain (AID 163);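 further: 0% = growth of vehicle-only control cultures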; settings: S. cerevisiae CLN2oe strain, stronger effect = higher value
Procedure, shortened: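 First, the altered yeast strain was treated with each compound; second, its growth was measured; finally, inhibition was derived by comparison with vehicle controls.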

[9] = NCI Yeast Anticancer Drug Screen. Data for the cln2 rad14 strain (AID 165);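 further: 0% = growth equal to vehicle treated cultures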; settings: S. cerevisiae cln2 rad14 strain, stronger effect = higher value
Procedure, shortened: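 Test compounds were added to cln2 rad14 yeast cultures; inhibition of growth was then determined by comparison with vehicle treatment.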

[10] = NCI Yeast Anticancer Drug Screen. Data for the bub3 strain (AID 167); settings: S. cerevisiae bub3 mutant strain, stronger effect = higher value
Procedure, shortened: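 Mutant yeast screening strain plus compound; vehicle-treated cultures serve as the 0% inhibition reference.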

[11] = NCI Yeast Anticancer Drug Screen. Data for the wt2 strain (AID 169); settings: S. cerevisiae wt2 strain growth inhibition, stronger effect = higher value
Procedure, shortened: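 The panel's yeast strains carry defined changes in DNA repair or cell cycle genes. Each strain is grown with compound, and growth loss is scored relative to vehicle.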

[12] = NCI Yeast Anticancer Drug Screen. Data for the mlh1 strain (AID 171);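 further: 0% = growth of vehicle-treated control cultures of the same strain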; settings: S. cerevisiae mlh1 strain growth inhibition, stronger effect = higher value
Procedure, shortened: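 Inhibition values reflect reduced yeast growth in the presence of compound, referenced to vehicle controls, using a strain chosen for its alteration in DNA repair or cell cycle control.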

[13] = NCI Yeast Anticancer Drug Screen. Data for the sgs1 strain (AID 173);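 further: 0% = growth of vehicle-only control cultures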; settings: S. cerevisiae sgs1 mutant, stronger effect = higher value
Procedure, shortened: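 Vehicle-treated cultures served as reference for growth inhibition of a yeast strain altered in DNA damage repair or cell cycle control after compound exposure.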

[14] = NCI Yeast Anticancer Drug Screen. Data for the mlh1 rad18 strain (AID 175); settings: S. cerevisiae mlh1 rad18 strain growth inhibition, stronger effect = higher value
Procedure, shortened: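 Inhibition values reflect reduced growth of mutant yeast versus vehicle-treated controls following compound exposure; the mutations affect DNA damage repair.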

[15] = NCI Yeast Anticancer Drug Screen. Data for the rad18 strain (AID 177); settings: S. cerevisiae rad18 mutant growth inhibition, stronger effect = higher value
Procedure, shortened: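 Steps: expose repair-mutant yeast to compound; measure growth; express as inhibition relative to vehicle control.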

[16] = at 5.0 µM (retest, dose inferred, filed as 0.5)
[17] = at 50.0 µM (retest, dose inferred, filed as 5.0)

Measured: growth inhibition

CC(=O)OCC1OC2OC(=O)NC2C(OC(C)=O)C1OC(C)=O (stereo not drawn)
inactive: [1]; at 1.2 µM -3% | [1]; at 3.7 µM -1% | [1]; at 11.0 µM 0% | [1]; at 33.0 µM 1% | [1]; at 100.0 µM -3% | [2]; at 1.2 µM -3% | [2]; at 3.7 µM -3% | [2]; at 11.0 µM -2% | [2]; at 33.0 µM -2% | [2]; at 100.0 µM -1% | [3]; at 1.2 µM -4% | [3]; at 3.7 µM 0% | [3]; at 11.0 µM -1% | [3]; at 33.0 µM -5% | [3]; at 100.0 µM -8% | [4]; at 1.2 µM -1% | [4]; at 3.7 µM -1% | [4]; at 11.0 µM 1% | [4]; at 33.0 µM -4% | [4]; at 100.0 µM -35% | [5]; at 1.2 µM -5% | [5]; at 3.7 µM -1% | [5]; [16] 5% | [5]; at 11.0 µM 0% | [5]; at 33.0 µM -1% | [5]; [17] -1% | [5]; at 50.0 µM 5.15% | [5]; at 100.0 µM 0% | [6]; at 1.2 µM -2% | [6]; at 3.7 µM -2% | [6]; [16] -7% | [6]; at 11.0 µM -1% | [6]; at 33.0 µM -1% | [6]; [17] 3% | [6]; at 50.0 µM 10.9% | [6]; at 100.0 µM 0% | [7]; [16] 2% | [7]; [17] 15% | [7]; at 50.0 µM -17.1% | [8]; at 1.2 µM -3% | [8]; at 3.7 µM 2% | [8]; at 11.0 µM -1% | [8]; at 33.0 µM -4% | [8]; at 100.0 µM 0% | [9]; [16] -21% | [9]; [17] 44% | [9]; at 50.0 µM -15.3% | [10]; at 1.2 µM 13% | [10]; at 3.7 µM 2% | [10]; [16] 3% | [10]; at 11.0 µM -2% | [10]; at 33.0 µM 1% | [10]; [17] 3% | [10]; at 50.0 µM -9.2% | [10]; at 100.0 µM -4% | [11]; at 1.2 µM -3% | [11]; at 3.7 µM -3% | [11]; at 11.0 µM -3% | [11]; at 33.0 µM -4% | [11]; at 100.0 µM -1% | [12]; at 1.2 µM -2% | [12]; at 3.7 µM -3% | [12]; at 11.0 µM -2% | [12]; at 33.0 µM -1% | [12]; at 100.0 µM 0% | [13]; at 1.2 µM -3% | [13]; at 3.7 µM -3% | [13]; at 11.0 µM -2% | [13]; at 33.0 µM -1% | [13]; at 100.0 µM 0% | [14]; [16] -9% | [14]; [17] 5% | [14]; at 50.0 µM -7.3% | [15]; at 1.2 µM -3% | [15]; at 3.7 µM -1% | [15]; at 11.0 µM 0% | [15]; at 33.0 µM -3% | [15]; at 100.0 µM -2%
